Most compounds without a hit are left out; they make up all but 7.1% or so of the library.
MCF10A rerep – DNA re-replication induction in MCF 10a cells; MCF 10A DNA re-replication, Hoechst nuclear intensity, 48 h; Potency, µM (series often up to 46.1 µM), for inactives: top-dose activity, positive = re-replication, hits mostly activators; 350,000 tested, 2.9% active; AID 624296; also: % of control where 0% means no effect; nearly all actives have a fitted effect of over 50% in size
p53 reactivation – mutant p53 re-activation in reporter cells; 320,000 tested, 0.063% active; H1299 p53-A138V BP100-luciferase reporter, luminescence, 24 h; Potency, µM (series often up to 92.2 µM), inactives show top-dose activity change, positive = activation, actives largely listed as activators; also: % of control where 0% means no effect; nearly all actives have a fitted effect of over 45% in size
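p53-null H1299 cells stably carrying temperature-sensitive p53-A138V and a BP100-luciferase reporter were pinned with compounds (4-point, 1:5 series) and held 24 hrs at 37 deg C. Luminescence was read 10 min after detection reagent.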
SW480 rerep – DNA re-replication induction in SW480 cells. SW480 DNA re-replication, Hoechst DNA content imaging, 48 h. Potency, µM (titrated, usually from 46.1 µM), inactives show top-dose re-replication activation, hits mostly activators. 340,000 tested, 1.8% active; also: % of control where 0% means no effect; nearly all actives have a fitted effect of over 55% in size
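Treated cells incubate 48 hr (37 C, 5% CO2), are stained 40 min with Hoechst, and nuclear fluorescence is enumerated; a rise in nuclei with high DNA signal marks re-replication.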
A-T KAP1 phos – potential ataxia-telangiectasia treatment. F2112 A-T fibroblasts, KAP-1 phosphorylation AlphaLISA; neocarzinostatin DNA damage 30 min before lysis. Potency, µM (doses to about 57.5 µM), without a hit: at the top dose activation, hits mostly activators. 320,000 tested, 0.19% active; also: % of control where 0% means no effect; nearly all actives have a fitted effect of over 45% in size
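hTERT-immortalized A-T patient fibroblasts (F2112), 500 cells/well in OPTI-MEM, 1% FBS, got compounds for 60 min, then NCS for 30 min at 37C. Lysates were then assayed for phospho-KAP-1 by AlphaLISA (anti-pKAP1 donor, anti-KAP1 acceptor beads), 6 hr at 25C.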
ELG1 repair inh – inhibitors of ELG1-dependent DNA repair in HEK293T cells. 330,000 tested, 2.3% active. HEK293T ELG1-luciferase reporter, luminescence, 16 h; DNA damage induced by 5-fluorouridine. Potency, µM (top dose mostly 46.1 µM), without a hit: top-dose activity change, negative = inhibition, actives largely listed as inhibitors. AID 504467; also: % is scaled to controls: 0 for no effect and ±100 for the full control effect; nearly all actives have a fitted effect of over 55% in size
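Luminescence from the luciferase reporter, measured 30 min after ONE-Glo reagent at room temperature, was the read-out. Beforehand, 2,000 cells per well were exposed for 16 hr at 37 °C to 5-fluorouridine together with compound or vehicle.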
ELG1 genotoxic – genotoxicity induction in ELG1-luciferase HEK293T cells. 330,000 tested, 1.3% active. HEK293T ELG1-luciferase reporter, luminescence, 16 h. Potency, µM (highest dose often 46 µM), without a hit: top-dose activity change, positive = activation, actives largely listed as activators; also: % of control where 0% means no effect; nearly all actives have a fitted effect of over 60% in size
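Reporter readout depends on ELG1 protein level, which increases with genetic stress. After 16 hr compound exposure at 37 °C, luciferase activity was quantified using ONE-Glo.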
An asterisk follows results filed as active; ? = inconclusive; · = no result shown. Calls follow the shape of the dose curve; as a rule, active = well fitted curve in the direction sought with a large enough effect; inconclusive = small, poorly fitted or top-dose-only effect, or another doubt; inactive = no such curve, though single readings can be large; an effect the other way counts as inactive or inconclusive. Potency is read from the fitted curve at half-maximal effect.

SMILES	MCF10A rerep	p53 reactivation	SW480 rerep	A-T KAP1 phos	ELG1 repair inh	ELG1 genotoxic
Cc1cccc(NC(=S)N(Cc2cccs2)Cc2cc3cc(C)ccc3[nH]c2=O)c1	-1%	-7%	-2%	0%	?	-10%
Cc1cccc(-c2nc3cc(NC(=O)C4CCCO4)ccc3o2)c1 (configuration not stated)	-56%	?	-59%	11%	?	1.2µM*
Cc1cc(C)c(C(=O)c2cccs2)c(C)c1	-5%	·	-21%	·	·	·
CN(C)c1cnn(-c2ccccc2)c(=O)c1Cl	-42%	?	-13%	-11%	?	16%
CC(=O)c1c(C)oc2ccc(NS(=O)(=O)c3ccc(F)cc3C)cc12	7%	9%	-4%	3%	6.5µM*	-27%
COCc1cc(C)nc2sc(C(=O)Nc3nccs3)c(N)c12	16µM*	4%	0%	22%	?	19%
CSc1ccc(Cl)c(C(=O)Nc2ccc(C)cn2)c1	?	-3%	26µM*	3%	12%	0%
CCOC(=O)c1ccc(NC(=O)C2CCCN(S(=O)(=O)c3ccc(F)cc3)C2)cc1 (configuration not stated)	?	-10%	0%	·	16µM*	-37%
O=C(Nc1cc(-c2ccccc2)[nH]n1)c1ccccc1	?	?	9.2µM*	4%	?	?
O=C(NC(=S)Nc1ccc(N2CCN(C(=O)c3ccccc3)CC2)cc1)c1cccs1	?	-4%	-3%	-1%	13µM*	-19%
CC1CCc2c(sc3nc(C4CC4)nc(N4CCN(C(=O)c5ccco5)CC4)c23)C1 (configuration not stated)	16µM*	·	?	·	·	·
CCCCOc1ccc(N(CC(=O)NC2CCCCC2)C(=O)CCC(=O)Nc2ccccn2)cc1	-1%	-11%	-5%	-3%	3%	-3%
Cn1cccc1C1CCCN1CC(=O)Nc1ccc(C(N)=O)cc1 (configuration not stated)	-1%	1%	0%	4%	0%	19%
O=C1c2cc(Cl)ccc2-c2c(O)cc(Cl)cc21	13µM*	·	?	·	·	·
O=C(CCCCCCC(=O)Nc1ccccc1)NO	15µM*	·	3.7µM*	·	·	·
S=C(NC1CCCCC1)N1CCOCCOCCN(C(=S)NC2CCCCC2)CCOCCOCC1	2%	0%	?	1%	18µM*	-11%
COc1ccc(C(=O)N(C)c2ccccc2C(=O)NCCc2ccccc2)cc1	1%	-5%	26%	1%	-6%	-11%
COc1ccc(-c2cc3c(=O)n(CC(=O)NCCCN4CCN(Cc5ccccc5)CC4)ncn3n2)cc1	-6%	?	-10%	-5%	?	?
CS(=O)(=O)c1ccc([C@@H](O)[C@@H](COC(=O)CN)NC(=O)C(Cl)Cl)cc1	-1%	·	-3%	·	·	·
CCSc1nc2c(c(=O)[nH]c(=O)n2C)n1CC(O)COc1ccccc1C (configuration not stated)	?	-1%	-8%	-7%	16µM*	-15%
C=CCN(c1ccccc1)S(=O)(=O)c1cccc(C(=O)NCC(c2cccs2)N2CCOCC2)c1 (configuration not stated)	19%	1%	7%	-4%	?	-4%
Cc1ccc(NC(=O)CNC(=O)CC23CC4CC(CC(C4)C2)C3)c(O)c1	?	-2%	-1%	-6%	12%	0%
CCOC(=O)C1=C(C)C/C(=N\NC(=O)c2ccccc2O)CC1	24%	12%	18µM*	12%	?	26%
CSc1nc2ccc(NC(=O)C3CCCO3)cc2s1 (configuration not stated)	?	?	-4%	2%	?	10µM*
COc1ccc2sc(-c3ccccc3OC)c(C#Cc3cncn3C)c2c1	?	3%	4%	7%	?	-2%
SMILES	MCF10A rerep	p53 reactivation	SW480 rerep	A-T KAP1 phos	ELG1 repair inh	ELG1 genotoxic
O=C(CN1C2CCCC1CC(NC(=O)C1CCCCC1)C2)Nc1ccccc1C(F)(F)F (configuration not stated)	0%	-7%	-9%	3%	15µM*	-15%
COc1cc(CNC(=O)c2ccc(Cn3nc(C)c(Cl)c3C)o2)cc(OC)c1	-3%	-16%	-2%	0%	18µM*	-12%
O=C(CCCn1c(=O)c2sccc2n(Cc2ccc(F)cc2)c1=O)NCc1ccco1	6%	-12%	6%	-5%	21µM*	-11%
CCCCCCCCC[n+]1cccc2c3ccccc3ccc21	?	-25%	?	-5%	?	-10%
COc1cc2c(cc1OC)CN(C1CCCN(Cc3cc(Cl)ccc3O)C1)CC2 (configuration not stated)	?	2%	29%	12%	-17%	-3%
CCC(=O)Nc1cc(SCCO)cc([N+](=O)[O-])c1	6%	7%	4%	-2%	9%	0%
O=Cc1cc2ccccc2nc1SCc1ccc(Cl)cc1	?	23%	?	3%	?	5%
C/C(=N\NC(=O)c1ccc(Cn2cc(Br)cn2)o1)c1ccc(NC(=O)c2ccoc2C)cc1	?	·	?	5%	?	-8%
COc1cc(/C=C(\C#N)c2nc3ccccc3[nH]2)cc(Br)c1OCc1ccccc1	18µM*	3%	18µM*	4%	?	7%
CC(=O)c1ccc(N2CCN(C(=O)C3CCCN(c4ncnc5c4nc4n5CCCCC4)C3)CC2)cc1 (configuration not stated)	1%	-12%	-11%	6%	2.3µM*	-11%
COc1ccc(N(C)S(=O)(=O)c2cccc(C(=O)N3CCN(S(=O)(=O)c4ccc(C)cc4)CC3)c2)cc1	10%	-1%	1%	-6%	-28%	-14%
CC(=O)Nc1ccc2c(COC(=O)[C@@H](NS(=O)(=O)c3ccc(C)cc3)C(C)C)cc(=O)oc2c1	9%	-1%	11%	7%	?	-1%
CN(C)c1ccc(Nc2nc(-c3cccnc3)cs2)cc1	-1%	22%	0%	-5%	?	1.5µM*
Cc1cc(C)c(S(=O)(=O)N2CCN(C(=O)c3ccccc3OCc3c(C)noc3C)CC2)c(C)c1	10%	·	0%	·	·	·
CC1(C)OC2C(CO)OC(n3cnc4c(=S)nc[nH]c43)C2O1 (configuration not stated)	?	2%	12%	2%	?	-1%
CC(C)CN1C(=O)C(=O)N(CC(=O)c2ccc[nH]2)C1=O	-5%	1%	1%	-7%	32%	2%
N#CCC(=O)Nc1ccc(C(=O)OCC(=O)NCCCc2ccccc2)cc1	-11%	1%	-7%	-5%	-2%	0%
NC(=O)c1c(NC(=O)c2ccccc2)sc2c1CCc1ccccc1-2	?	?	?	-2%	?	6.5µM*
